Laboratory results published in PubChem BioAssay (EPA / NIEHS).
“And” between values parts separate entries of the source, which are not always exact repeats. Identical values can stand only once. The source made the active and inactive calls. Rule for the calls: active = hit-call score of the fitted dose curve at least 0.9, where 1 is the maximum; inactive = score below 0.9.

What follows are molecules tested on CD69, CD69 (gene 969) (assay: BSK_SAg_CD69: BioMAP Diversity Plus: SAg Assay for CD69 Biomarker Activity (AID 2283089)). Conditions: primary human HUVEC with PBMC; actives raise or lower the signal.
Description: BSK_SAg is a cell-based, multiplexed-readout assay that uses umbilical vein endothelium and peripheral blood mononuclear cells, a human vascular primary cell co-culture, with measurements taken at 24 hours after chemical dosing in a 96-well plate.BSK_SAg_CD69 is one of 10 assay component(s) measured or calculated from the BSK_SAg assay. It is designed to make measurements of enzyme-linked immunosorbent assay, a form of binding reporter, as detected with fluorescence intensity signals by Enzyme-linked immunosorbent assay technology.Data from the assay component BSK_SAg_CD69 was analyzed into 1 assay endpoint. This assay endpoint, BSK_SAg_CD69, was analyzed with bidirectional fitting relative to DMSO as the negative control and baseline of activity. Using a type of binding reporter, gain or loss-of-signal activity can be used to understand changes in the signaling as they relate to the gene CD69. Furthermore, this assay endpoint can be referred to as a primary readout, because this assay has produced multiple assay endpoints where this one serves a signaling function. To generalize the intended target to other relatable targets, this assay endpoint is annotated to the cytokine intended target family, where the subfamily is inflammatory factor.
The levels of cell surface (or secreted, indicated by the prefix "s") biomarker endpoints were measured by ELISA. Overt cytotoxicity to cells in confluent adherent cultures (all systems other than the BT system) was assessed by measuring total protein levels using sulforhodamine B (SRB) staining in parallel cultures at the time of biomarker measurements, indicated as SRB endpoints. For proliferation assays for adherent cell types, individual cell types are cultured at sub-confluence and relative cell numbers quantified by SRB staining at time points optimized for each system (48 h: 3C and CASM3C systems; 72 h: BT and HDF3CGF systems; 96 h: SAg system). SRB was performed by staining cells with 0.1% SRB after fixation with 10% TCA and reading wells at 560 nm.Viability and proliferation of PBMC (T cells) was quantified by Alamar Blue reduction for the SAg and BT systems. For PBMC viability (referred to as PBMC Cytotoxicity within the assay endpoint names), cells were plated (75,000/well in a 96-well plate) and then chemical samples added for 1 h before addition of activators, SEB and TSST-1 (20 ng/mL final concentration each). Cells were incubated for 90 h. Then, Alamar Blue (20 uL/well) (Invitrogen, Cat DAL1100) was added for 6 h, and the plates were read with a fluorescence microplate reader at 546/580 nm (excitation/emission). For PBMC proliferation, cells were plated and activated as above but incubated for only 16 h prior to addition of Alamar Blue. Plates were read after 6 h.
In the case of `COc1ccc(C(=O)/C(Br)=C\C(=O)O)cc1`, the AC50 is reported as 15.6 µM (active) and 15.7 µM (active).
`Oc1c(Cl)cc(Cl)c(Cl)c1Cl` was tested, and the AC50 was 27.8 µM (active).
For `O=C(Oc1ccccc1)c1ccccc1C(=O)Oc1ccccc1`, the AC50 was 24.1 µM (active).
With `O=C1CCCCCCCCCCC1` the outcome was “inactive”.
With `CCCCCCOC(=O)CCCCC(=O)OCCCCCC` the outcome was “inactive”.
For `CCNc1nc(NC(C)(C)C)nc(OC)n1`, the outcome was “inactive”.
In the case of `COC(OC)(C(=O)c1ccccc1)c1ccccc1`, the outcome is reported as “inactive”.
`CC/C=C\C/C=C\C/C=C\CCCCCCCC(=O)OC` was tested, and the AC50 was 21.6 µM (active).
With `CC=C(C)C(C)=O` the outcome was “inactive”.
For `CC(C)CCCCCOC(=O)CS`, the outcome was “inactive”.
With `COc1ccc(C(=O)c2ccccc2)c(O)c1` the outcome was “inactive”.
For `CC(Cl)COP(=O)(OCC(C)Cl)OCC(C)Cl` (stereo not given), the outcome was “inactive”.
In the case of `Nc1nc(N)nc(-c2ccccc2)n1`, the outcome is reported as “inactive”.
For `CCN1CN(CC)CN(CC)C1`, the outcome was “inactive”.
In the case of `CC(CCC(=O)O)(c1ccc(O)cc1)c1ccc(O)cc1`, the outcome is reported as “inactive”.
For `CCOC(=O)C1=NOC(c2ccccc2)(c2ccccc2)C1`, the outcome was “inactive”.
With `Nc1cccc(N)n1` the outcome was “inactive”.
For `Nc1ccc(C(=O)O)cc1`, the outcome was “inactive”.
`CCCCCCCCC(CO)CCCCCC` (stereo not given) was tested, and the outcome was “inactive”.
`CCCCCCCCCCCC(C)=O` was tested, and the AC50 was 31.1 µM (active).
In the case of `C=CC(=O)OCC(C)OCC(C)OCC(C)OC(=O)C=C` (stereo not given), the AC50 is reported as 7.77 µM (active).
`O=C(Cl)c1c(Cl)c(Cl)c(C(=O)Cl)c(Cl)c1Cl` was tested, and the outcome was “inactive”.
In the case of `Cc1ccc([N+](=O)[O-])cc1N`, the outcome is reported as “inactive”.
`Cc1c(O)cccc1O` was tested, and the outcome was “inactive”.
With `O=C(O)C(F)(F)C(F)(F)C(F)(F)C(F)(F)C(=O)O` the outcome was “inactive”.
`c1ccc2sc(SSN3CCOCC3)nc2c1` was tested, and the outcome was “inactive”.
For `CCCC(C)C(=O)OCC` (stereo not given), the outcome was “inactive”.
In the case of `C=CC(=O)OCCCCCCCC(C)C`, the outcome is reported as “inactive”.
In the case of `CCCCCCC=O`, the outcome is reported as “inactive”.
In the case of `CC(C)c1cccc(C(C)C)c1N`, the outcome is reported as “inactive”.
For `CCCCCCCO`, the outcome was “inactive”.
With `c1ccc2c(c1)[nH]c1ccccc12` the outcome was “inactive”.
In the case of `CC1=CC=C(C(C)C)CC1`, the outcome is reported as “inactive”.
For `CCc1cccc(C)c1N(C(=O)CS(=O)(=O)O)C(C)COC` (stereo not given), the outcome was “inactive”.
In the case of `c1ccc(Nc2cccc3ccccc23)cc1`, the AC50 is reported as 30.4 µM (active) and 33.2 µM (active).
With `CCOC(=O)C1=NN(c2ccc(Cl)cc2Cl)C(C)(C(=O)OCC)C1` (stereo not given) the outcome was “inactive”.
`CCOC(=O)/C=C\C(=O)OCC` was tested, and the outcome was “inactive”.
`CC/C=C\CCOC(=O)c1ccccc1O` was tested, and the AC50 was 20 µM (active).
In the case of `CC1(C)CC(O)CC(C)(C)N1[O]`, the outcome is reported as “inactive”.
With `C=CCCCCCCCCC=O` the outcome was “inactive”.
